Compound activity from PubChem.
Granule exo inh: LAMP-1 surface exposure blockers, TALL-104 cells – cell-based, flow cytometry, MLPCN library, primary screen | actives 0.66% (n = 360,000) | inhibition, % at 10 µM | AID 651702, 2012 | TALL-104 LAMP-1 surface exposure; cells stimulated with thapsigargin and PMA;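 active = inhibition above about 55%, limit read from the data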
PG9 binder: binders of HIV-1 gp120 antibody PG9, primary screen, biochemical, TR-FRET; HIV-1 gp120 / PG9 antibody interaction; TR-FRET gp120-PG9 antibody binding; actives 0.43% (n = 360,000); inhibition, % at 6.7 µM; in the data active = inhibition above about 8.5%
rCAG binder: binders of r(CAG) RNA repeats, primary screen, biochemical, fluorescence | actives 1.3% (n = 370,000) | AID 651821, 2012 | r(CAG) RNA repeat, TO-PRO-1 dye displacement fluorescence | inhibition, % at 3 µM;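 active = inhibition above the plate cutoff, the mean of all test compounds on that plate plus 3 SD, cut at about 35% in these data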;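 note: 0% = DMSO alone and 100% = 100 µM mitoxantrone as full dye displacement; higher means more dye released from RNA so lower well fluorescence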
ABCB6 inh MLPCN: ABCB6 transporter inhibitors, primary screen, K562-ABCB6 cells, flow cytometry, MLPCN library. K562-ABCB6 porphyrin accumulation, 1 h; hits give low values. fluorescence ratio to DMSO, % at 10 µM. actives 0.19% (n = 360,000);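 active = fluorescence ratio to DMSO below 75%, the collection mean minus 3 SD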;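 note: signal is porphyrin accumulated inside mitochondria; 100% equals median channel fluorescence of DMSO control wells; lower ratio means ABCB6 inhibition with less porphyrin fluorescence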
rCAG binder conf: small molecules binding CAG repeat RNA – biochemical, fluorescence, confirmation. AID 652065, 2013. actives 70% (n = 4,300). r(CAG) RNA repeat, TO-PRO-1 dye displacement fluorescence. shares compounds with rCAG binder. inhibition, % at 3 µM;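 active = inhibition above a per-plate cutoff, the mean inhibition of sample wells plus 3 SD, cut at about 35% in these data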;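 note: loss of TO-PRO-1 fluorescence as compound displaces dye from 1x1 AA loop RNA; 0% = DMSO only wells and 100% = 100 µM mitoxantrone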
DNA CAG counter: displacement of TO-PRO-1 from CAG DNA duplex, counter-screen for rCAG RNA repeat binder project, biochemical, fluorescence, TO-PRO-1 dye, d(CAG) DNA oligo | shares compounds with rCAG binder | d(CAG) DNA oligo TO-PRO-1 dye displacement | inhibition, % at 3 µM | actives 94% (n = 4,300) | AID 652068, 2013;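 active = inhibition above its plate's cutoff, the mean test-well inhibition plus 3 SD, cut at about 4.8% in these data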;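 note: 0% = DNA dye mix with DMSO and 100% = 100 µM mitoxantrone; hits displace the dye from DNA and so lower well fluorescence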
dCAG dye DR: inhibitors of DNA CAG/GTC TO-PRO-1 complex, dose response, counter-screen for rCAG RNA repeat binder project, biochemical, fluorescence, TO-PRO-1 dye | shares compounds with rCAG binder | DNA CAG/GTC duplex TO-PRO-1 dye displacement fluorescence | IC50, µM | actives 20% (n = 250) | AID 686960, 2013; in the data active = IC50 below about 10 µM
Numbers without * were called inactive; i = inactive; ? = inconclusive; . = not tested or not shown. Hits are enriched below; roughly 2.5% of the tested compounds scored in any of these assays.

SMILES	Granule exo inh	PG9 binder	rCAG binder	ABCB6 inh MLPCN	rCAG binder conf	DNA CAG counter	others
Cc1cc(S(=O)(=O)N2CCCOC2CNC(=O)C(=O)NCc2cccs2)ccc1F (stereo unspecified)	-1	-2	-3	97	.	.
C/C(=N\n1cnnc1)c1ccccc1	-1	3	-6	101	.	.
O=c1[nH]c2ccc(S(=O)(=O)N3CCN(c4ccccc4F)CC3)cc2s1	2	0	35*	94	22	5.2*
O=C(CNC(=O)/C=C/c1ccco1)N=Nc1c(O)[nH]c2ccccc12	3	-2	35*	97	40*	17*
CCNC(=O)Nc1ccc2c(c1)C(=O)N(C)[C@H]1CC[C@H](CC(=O)N[C@H](C)c3ccccc3)O[C@@H]1CO2	.	.	0	.	.	.
CC(C)Oc1ccc(C(=O)N/N=C/c2ccc(-c3ccc(S(=O)(=O)Nc4ncccn4)cc3)o2)cc1	0	-2	54*	103	65*	22*
Cc1ccc(N2NC(=O)/C(=C\c3cc4c(cc3[N+](=O)[O-])OCO4)C2=O)cc1C	14	-1	64*	97	45*	18*
Cc1cc(OC(C)C(=O)N(Cc2ccco2)C2CCS(=O)(=O)C2)ccc1Cl (stereo unspecified)	-2	.	.	104	.	.
COc1cccc(NC(=O)COc2cccc(-n3cnnn3)c2)c1	-1	-1	-1	100	.	.
Cc1sc(NC(=O)C2CC=CCC2C(=O)O)c(C(=O)OC(C)C)c1C (stereo unspecified)	2	3	41*	98	33	5.8*
CCOC(=O)C1=C(CSc2nc3c(cc2C#N)CN(C)CC3)OC(N)=C(C#N)C1c1ccc(Cl)cc1 (stereo unspecified)	2	-1	35*	125	19	11*
Cc1cccc(NC(=O)CSc2ncnc3sc(C)c(C)c23)n1	-2	1	5	102	.	.
Cc1ccc(-c2nc(Nc3ccc(O)cc3)c3ccccc3n2)cc1	-12	-1	30	97	.	.
O=C1C=CC2=C3c4cc(O)c(O)cc4CC3(O)COC2=C1O (stereo unspecified)	-2	-7	43*	94	63*	34*
CC(C)(C)c1ccc(OCCSc2nc3ccccc3n2CC(=O)O)cc1	-9	-2	39*	99	43*	11*
CC(C)C(N)c1csc(NC(=O)Nc2cccc(C(F)(F)F)c2)n1 (stereo unspecified)	?	0	42*	96	45*	4	dCAG dye DR=>30
Cc1cc(C)c(Nc2cc(S(=O)(=O)O)c(N)c3c2C(=O)c2ccccc2C3=O)c(C)c1	-12	-34	94*	103	93*	79*
COC(=O)[C@H](CC(C)C)N(CCc1cn(Cc2ccccc2)nn1)S(=O)(=O)c1ccccc1Br	.	.	2	.	.	.
CCN1CCN(c2ccc(NC(=O)CC3OC(=O)c4ccccc43)cc2C)CC1 (stereo unspecified)	2	0	-1	93	.	.
N#CCCn1cc(/C=C2\NC(=S)N(c3ccccc3)C2=O)c(-c2ccc(F)cc2)n1	-1	-4	19	96	.	.
O=C(c1ccco1)N1CCCC(c2nc3c(nnn3Cc3c(Cl)cccc3Cl)c(=O)[nH]2)C1 (stereo unspecified)	-7	0	6	94	.	.
COc1cc(-c2coc3c(C(=O)NCc4ccc(N(C)C)cc4)cccc23)ccc1O	4	-1	14	100	.	.
NC(=S)NN=C1c2cc(S(=O)(=O)N3CCOCC3)ccc2-c2ccc(S(=O)(=O)N3CCOCC3)cc21	0	-2	35*	100	46*	20*
CC1CCN(c2ccc(C(=O)O)cc2NS(=O)(=O)c2ccc(C(C)(C)C)cc2)CC1	.	.	64*	.	64*	26*
Cc1ccc(-c2n[nH]c3c2C(c2ccccc2)N(c2ccc(C(=O)O)cc2)C3=O)cc1 (stereo unspecified)	-1	0	45*	102	26	6.2*
SMILES	Granule exo inh	PG9 binder	rCAG binder	ABCB6 inh MLPCN	rCAG binder conf	DNA CAG counter	others
COc1cc([C@@H]2CC=C(C(=O)O)[C@H](c3cccc(Cl)c3)N2S(=O)(=O)c2ccc(C)cc2)cc(OC)c1OC	-3	0	45*	97	45*	10*
Cc1ccc(-c2csc(NC(=O)c3ccc(C)o3)n2)cc1	0	-3	4	98	.	.
O=C(O)C/C(=C\c1cc2c(cc1Br)OCO2)c1nc2ccccc2s1	-6	1	35*	101	36*	9.5*
CC1CCN(c2ccc3nnc(CCC(=O)NCC(C)c4ccccc4)n3n2)CC1 (stereo unspecified)	7	1	-8	99	.	.
CCOc1cc(/C=C2\C(=N)N3N=C(S(=O)(=O)CC)SC3=NC2=O)ccc1OC(=O)c1ccco1	2	-2	42*	93	84*	51*
Cc1ccc(C)n1NC(=O)c1ccccc1O	2	-1	36*	100	22	13*
CC(=O)[C@H]1CC[C@H]2[C@@H]3CC=C4C[C@@H](OS(=O)(=O)O)CC[C@]4(C)[C@H]3CC[C@]12C	-3	0	39*	97	39*	9.8*
CCOc1ccc(-n2c(SCC(=O)Nc3ccc(S(=O)(=O)Nc4nccs4)cc3)nnc2-c2ccncc2)cc1	.	.	69*	.	59*	26*
COC(=O)c1ccc(C)c(NC(=O)CSc2sc3c(O)cc(=O)[nH]c3c2C#N)c1	2	0	61*	97	45*	20*
CC1CC(C)C(=O)C(C(CC2CC(=O)NC(=O)C2)OC(=O)CC(=O)c2ccccc2)C1 (stereo unspecified)	-2	1	4	101	.	.
COc1cc(/C=C2/C(=O)NN(c3cccc(C)c3)C2=O)ccc1OC(=O)c1ccco1	-9	0	45*	96	70*	30*	dCAG dye DR=i
COc1cc(/C=C2\SC(=S)N(C(C(=O)O)c3ccccc3)C2=O)ccc1O (stereo unspecified)	-1	-2	43*	119	33	8.5*
COCCCN1CN(S(=O)(=O)c2ccc(C)cc2C)c2nc3ccccc3nc21	-4	-1	1	103	.	.
CCOc1ccc(S(=O)(=O)N2CCN(C(=O)c3cc(C4CC4)nn3-c3ccccc3)CC2)cc1	6	2	6	100	.	.
CC1=NN(c2ccc(C(=O)O)cc2)C(=O)/C1=C\c1ccc(OC(=O)c2cccs2)cc1	5	-2	45*	85	52*	18*
